Counter-ions that a name gives are not always drawn. ± gives the standard deviation of the averaged measurements.
System: mESC LDLR-Dup GFP reporter (SpCas9 MH-deletion repair)
Test: fraction of GFP+ cells relative to DMSO control (fold change); higher = more MH-deletion repair to in-frame LDLR (or more editing)
Details: 2 µM; 7 days post-transfection

Row | Compound | fraction of GFP+ cells
1 | Cc1c(C)c2c(c(C)c1O)CCC(C)(COc1ccc(CC3SC(=O)NC3=O)cc1)O2 (centres undefined) [Troglitazone (CS-045)] | 1.34 ± 0.24
2 | CCc1ccc(/C=C2/SC(=S)NC2=O)cc1 | 0.853 ± 0.25
3 | O=C(O)COc1ccc(Br)cc1C=C1SC(=S)N(Cc2cccnc2)C1=O [Skp2 inhibitor C1 (SKPin C1)] | 0.783 ± 0.085
4 | O=C(Nc1ccc(Cl)cc1)C1CCCN(C(=O)c2cccc(-c3ccco3)c2)C1 (centres undefined) | 0.756 ± 0.13
5 | O=c1ccn([C@@H]2O[C@H](CO)[C@@H](O)[C@H]2O)c(=O)[nH]1 [Uridine] | 1.24 ± 0.54
6 | CCCCCCCCCCCCCC(=S)NCCCC[C@H](NC(=O)OCc1ccccc1)C(=O)Nc1ccccc1 [Thiomyristoyl] | 0.948 ± 0.9
7 | CC(C)OC(=O)[C@H](C)N[P@](=O)(OC[C@H]1O[C@@H](n2ccc(=O)[nH]c2=O)[C@](C)(F)[C@@H]1O)Oc1ccccc1 [Sofosbuvir (PSI-7977, GS-7977)] | 1.03 ± 0.4
8 | Nc1nc(N)c(N=O)c(OCC2CCCCC2)n1 | 0.999 ± 0.11
9 | CCn1cc(C(=O)O)c(=O)c2cc(F)c(N3CCN(C)CC3)cc21 [Pefloxacin Mesylate Dihydrate] | 1.13 ± 0.09
10 | CCn1cc(C(=O)O)c(=O)c2cc(F)c(N3CCNCC3)nc21 [Enoxacin] | 1.04 ± 0.096
11 | O=C(O[C@@H]1Cc2c(O)cc(O)cc2O[C@@H]1c1cc(O)c(O)c(O)c1)c1cc(O)c(O)c(O)c1 [(-)-Epigallocatechin Gallate] | 0.828 ± 0.097
12 | N#Cc1ccc2ncnc(NCCc3ccccc3)c2c1 [Senexin A] | 0.863 ± 0.11
13 | Cn1cc(C(=O)Nc2ccc3c(c2)OCCO3)c2ccccc2c1=O | 1.33 ± 0.53
14 | COc1cccc2c1c(O)c(C(=O)N(C)c1ccc(C(F)(F)F)cc1)c(=O)n2C [Tasquinimod] | 0.837 ± 0.12
15 | C/C(=C\C(=O)OCCCCCCCCC(=O)O)C[C@@H]1OC[C@H](C[C@@H]2O[C@H]2[C@@H](C)[C@H](C)O)[C@@H](O)[C@H]1O [Mupirocin] | 1.12 ± 0.3
16 | O=C(c1ccc(Cl)cc1Cl)n1nnc2ccccc21 | 0.756 ± 0.056
17 | C[C@H]1COc2c(N3CCN(C)CC3)c(F)cc3c(=O)c(C(=O)O)cn1c23 [Levofloxacin] | 0.954 ± 0.01
18 | C=C1CC[C@H](O)C/C1=C/C=C1\CCC[C@]2(C)[C@@H]([C@H](C)/C=C/[C@H](C)C(C)C)CC[C@@H]12 [Vitamin D2] | 1.43 ± 0.26
19 | CC(=O)NCC(=O)N1[C@@H]2CC[C@H]1c1ccc(Nc3ncc(C(F)(F)F)c(NC4CCC4)n3)cc12 | 1.27 ± 0.73
20 | CN(C)CCNC(=O)c1cccn2c(=O)c3cc4ccccc4cc3nc12 | 1.06 ± 0.28

Row | Compound | fraction of GFP+ cells
21 | Cc1ncc([N+](=O)[O-])n1CCO [Metronidazole] | 0.96 ± 0.35
22 | CC1=CC(=O)c2ccccc2C1=O [Menadione] | 1.27 ± 0.36
23 | CC1CCc2cc(F)cc3c(=O)c(C(=O)O)cn1c23 (centres undefined) [Flumequine] | 0.977 ± 0.12
24 | NC[C@@](O)(c1ccc(Cl)cc1)c1ccc(-c2cn[nH]c2)cc1 | 1.33 ± 0.93
25 | Nc1ccn(C[C@@H](CO)OCP(=O)(O)O)c(=O)n1 [Cidofovir] | 1.02 ± 0.1
26 | CC(C)(Oc1ccc(C2CC2(Cl)Cl)cc1)C(=O)O (centres undefined) [Ciprofibrate] | 1.74 ± 0.1
27 | CCc1ccc(CCOc2ccc(CC3SC(=O)NC3=O)cc2)nc1 (centres undefined) [Pioglitazone HCl] | 1.11 ± 0.13
28 | NC(=O)c1ncn([C@@H]2O[C@H](CO)[C@@H](O)[C@H]2O)c1O [Mizoribine] | 1.05 ± 0.12
29 | O=C(Nc1ccccc1)c1cc([N+](=O)[O-])ccc1Cl | 1.96 ± 0.34
30 | CN(C)C(=O)c1cc2cnc(Nc3ccc(N4CCNCC4)cn3)nc2n1C1CCCC1 [Ribociclib (LEE011)] | 1.04 ± 0.21
31 | CN(Cc1cnc2nc(N)nc(N)c2n1)c1ccc(C(=O)N[C@@H](CCC(=O)O)C(=O)O)cc1 [Methotrexate] | 1.53 ± 0.28
32 | Cc1cc([N+](=O)[O-])ccc1NS(=O)(=O)c1cc(Cl)ccc1Cl | 1.64 ± 0.13
33 | O=C(CCCCCCNC(=O)c1cnc(N(c2ccccc2)c2ccccc2Cl)nc1)NO [Citarinostat (ACY-241)] | 0.902 ± 0.074
34 | O=c1[nH]c(=O)n(C2CC(O)C(CO)O2)cc1Br (centres undefined) [Bromodeoxyuridine (BrdU)] | 1.79 ± 0.2
35 | CS(=O)(=O)c1ccc(-c2cnc(N)c(C(=O)Nc3ccccc3)n2)cc1 | 0.582 ± 0.061
36 | O=c1[nH]c(=O)n([C@H]2C[C@H](O)[C@@H](CO)O2)cc1C(F)(F)F [Trifluridine] | 2.69
37 | NC(=O)c1nc(F)cnc1O [Favipiravir (T-705)] | 0.826 ± 0.25
38 | O=c1[nH]nc2c3c(cccc13)N=C(CN1Cc3ccccc3C1)N2 | 0.38 ± 0.041
39 | O=C(O)CCCc1ccccc1 [Sodium Phenylbutyrate] | 0.708 ± 0.082
